Shh pathway inh: Hedgehog pathway signaling inhibitors, primary screen, luminescence, Shh-LIGHT2 cells, Gli-luciferase. Shh-LIGHT2 Gli-luciferase reporter, 30 h. actives 2.1% (n = 22,000). AID 2313, 2010. inhibition, % (test concentration not listed);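 active means mean inhibition across valid replicates above about 65%, limit read from the data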;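 further: pathway switched on by Shh-conditioned medium diluted 1 in 25 in low serum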
BJeLR viability: BJeLR cell viability loss, primary screen, luminescence, CellTiterGlo ATP | AID 2275, 2010 | actives 0.64% (n = 30,000) | viability loss activity score, % (concentration not given with the values) | BJeLR fibroblasts viability, 48 h; HRASV12, hTERT and SV40 LT/ST transformed; in the data active means viability loss activity score above about 50%;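 further: higher score means fewer live cells and less ATP luminescence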
Numbers without * were called inactive; / = not tested or not shown. The full list was thinned out, with hits kept by preference.

SMILES	Shh pathway inh	BJeLR viability
C[C@H]1C[C@@H]2[C@H]([C@@H](O)C[C@@]3(C)[C@H]2CC[C@]3(O)C(=O)CO)[C@@]2(C)C=CC(=O)C=C12	69.5*	1.7
COc1ccc(NC(=O)Nc2cccc3c2O[C@H](CN(C)S(=O)(=O)c2ccc(C)cc2)[C@H](C)CN([C@H](C)CO)C3=O)cc1	14.8	1.8
C[C@@H]1O[C@@H](O[C@@H]2[C@@H](O)[C@H](O[C@@H]3[C@@H](O)[C@H](C)O[C@@H](O[C@H]4[C@H](O[C@H]5CC[C@@]6(C)C(CC[C@]7(C)C6CC=C6[C@@H]8CC(C)(C)CC[C@]8(C(=O)O)CC[C@]67C)[C@]5(C)CO)OC[C@H](O)[C@@H]4O)[C@@H]3O)O[C@H](CO)[C@H]2O[C@@H]2O[C@H](CO)[C@@H](O[C@@H]3OC[C@@H](O)[C@H](O)[C@H]3O)[C@H](O)[C@H]2O)[C@H](O)[C@H](O)[C@H]1O (some centres not stated)	77.7*	4.5
C[C@H]1CN([C@@H](C)CO)C(=O)c2cccc(NC(=O)c3ccc(-c4nccs4)cc3)c2O[C@H]1CN(C)S(=O)(=O)c1ccc(Cl)cc1	93.5*	4.9
C[C@@H]1CN([C@H](C)CO)C(=O)c2cc(NS(=O)(=O)c3ccccc3)ccc2O[C@H]1CN(C)Cc1ccc(Oc2ccccc2)cc1	42.2	1.5
O=C(Nc1ccc(C(F)(F)F)cc1)Nc1ccc(C(F)(F)F)cc1	/	37.2
CN1CCc2c(-c3cccs3)nc(OCc3ccccc3Br)c(C#N)c2C1	64.7*	3.0
C[C@@H]1CN([C@@H](C)CO)C(=O)c2cc(NC(=O)c3ccncc3)ccc2O[C@H]1CN(C)Cc1ccc(-c2ccccc2)cc1	/	-1.4
COc1ccc(S(=O)(=O)Nc2cncc(C(=O)Nc3ccc(C(F)(F)F)cc3)c2)cc1	/	-7.5
CN(C)c1nc(-c2ccc(Cl)cc2)[nH]c(=O)n1	-9.9	-0.8
CNC(=O)[C@H]1O[C@@H](n2cnc3c(NCc4cccc(I)c4)ncnc32)C(O)[C@H]1O (some centres not stated)	-33.8	-1.7
CCC(=O)O[C@@H]1CC(=O)O[C@H](C)C/C=C\C=C\[C@@H](O)[C@H](C)C[C@H](CC=O)[C@H](OC2O[C@H](C)[C@@H](O[C@H]3C[C@@](C)(O)[C@@H](OC(=O)CC)[C@H](C)O3)[C@H](N(C)C)[C@H]2O)[C@H]1OC (some centres not stated)	-137.1	7.2
CCN1CCN(CCCNC(=O)c2n[nH]c(=O)c3ccccc23)CC1	/	1.6
O=C(NCc1ccccc1)c1cnn2c(C(F)(F)F)cc(-c3ccco3)nc12	/	0.7
Cc1noc(C)c1S(=O)(=O)Nc1ccc2c(c1)CC(=O)N([C@@H](C)CO)C[C@H](C)[C@H](CN(C)C(=O)Nc1ccc(C(F)(F)F)cc1)O2	65.6*	/
O=C(CSc1ncnc2c1nnn2Cc1ccc(F)cc1)c1ccccc1	/	0.2
CCc1ccc(NC(=O)C2NC(=O)CC2c2ccccc2)cc1 (configuration not stated)	/	5.0
